# Source: PubChem
# This is one part of a sample in which hits are shown more often than they occur.
# TDP1 cell noCPT: qHTS for Inhibitors of human tyrosyl-DNA phosphodiesterase 1 (TDP1): qHTS in cells in absence of CPT; DT40 Tdp1-/- hTDP1 cells, no CPT, ATP luminescence, 48 h; Potency, µM (series often up to 46.2 µM), without a hit: at the highest dose activity change, negative = growth inhibition, hits mostly inhibitors; hit rate 15% among 420,000; note: potency is the fitted concentration of half-maximal effect; nearly all actives have a fitted effect of over 55% in size
#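 Luminescent ATP content (CellTiter-Glo) served as the growth readout. Knockout chicken DT40 cells expressing human TDP1 were exposed to compounds without camptothecin for a minimum 48 hr at 37 °C.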
# HT1080-NT tox: qHTS for induction of synthetic lethality in tumor cells producing 2HG: qHTS for the HT-1080-NT fibrosarcoma cell line | AID 686970, 2013 | hit rate 1.6% among 360,000 | HT-1080-NT fibrosarcoma viability, CellTiter-Glo ATP luminescence, 48 h | Potency, µM (doses to about 46.1 µM), inactives show top-dose activity, negative = less viability, usual class: cytotoxic;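 note: NT is the 2HG producing partner of a matched IDH1 knockdown line; potency is the fitted concentration of half-maximal effect; 0% = DMSO-treated cells and -100% = media-only wells without cells; nearly all actives have a fitted effect of over 55% in size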
#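 Read-out is CellTiter-Glo luminescence after 10 minutes at room temperature, following 48 hours' compound treatment of HT-1080-NT cells (750 cells/well, RPMI, 5% FBS, 37 degrees C).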
# 12-LOX inh: Primary qHTS assay for inhibitors of human arachidonate 12S-lipoxygenase (ALOX12): Round 2; purified 12hLO, xylenol orange hydroperoxide absorbance; Potency, µM (series often up to 108 µM), without a hit: top-dose activity change, negative = inhibition, actives largely listed as inhibitors; hit rate 1.1% among 580,000; AID 1671190, 2021; note: potency is the fitted concentration of half-maximal effect
# Target sequence (P18054 whole entry, looked up): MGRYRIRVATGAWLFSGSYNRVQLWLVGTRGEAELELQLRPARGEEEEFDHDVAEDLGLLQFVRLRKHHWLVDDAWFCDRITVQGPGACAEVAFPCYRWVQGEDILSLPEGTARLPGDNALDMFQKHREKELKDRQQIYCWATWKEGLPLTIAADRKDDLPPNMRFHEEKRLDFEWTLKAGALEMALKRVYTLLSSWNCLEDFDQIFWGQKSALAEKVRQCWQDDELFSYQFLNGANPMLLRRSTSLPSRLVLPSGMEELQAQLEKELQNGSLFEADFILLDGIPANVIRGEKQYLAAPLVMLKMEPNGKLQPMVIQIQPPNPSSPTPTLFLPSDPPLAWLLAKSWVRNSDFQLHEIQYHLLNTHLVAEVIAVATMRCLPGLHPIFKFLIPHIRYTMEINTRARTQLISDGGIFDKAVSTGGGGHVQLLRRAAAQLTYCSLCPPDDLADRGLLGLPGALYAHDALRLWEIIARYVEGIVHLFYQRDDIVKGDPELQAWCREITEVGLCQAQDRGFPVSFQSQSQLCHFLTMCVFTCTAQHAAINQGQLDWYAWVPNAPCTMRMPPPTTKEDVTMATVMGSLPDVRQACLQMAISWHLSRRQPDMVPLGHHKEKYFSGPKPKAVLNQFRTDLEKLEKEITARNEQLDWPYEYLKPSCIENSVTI
#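 Hydroperoxide product was detected by ferrous iron/xylenol orange as the 573 to 405 nm absorbance ratio. Arachidonic acid at 40 uM (final) was turned over for 30 min at room temperature by 150 nM human 12hLO, pH 7.0 Hepes buffer, after 15 min compound preincubation.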
# HT1080 IDH1KD tx: qHTS for induction of synthetic lethality in tumor cells producing 2HG: qHTS for the HT-1080-IDH1KD cell line. AID 686971, 2013. Potency, µM (series often up to 46.1 µM), for the others: top-dose activity, negative = toxicity, hits mostly cytotoxic. hit rate 2% among 360,000. HT-1080 IDH1 knockdown viability, ATP luminescence, 48 h;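 note: potency is the fitted concentration of half-maximal effect; 0% = DMSO wells and -100% = cell-free medium wells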
#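 IDH1KD HT-1080 cells, 750/well, RPMI + 5% FBS; compound pinned after 2 h settling; 48 h, 37 °C; CellTiter-Glo luminescence; % activity normalised to DMSO and no-cell wells; curves fitted, classed by r2 and efficacy.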
# DT40 TDP1 CPT: qHTS for Inhibitors of human tyrosyl-DNA phosphodiesterase 1 (TDP1): qHTS in cells in presence of CPT | chicken DT40 Tdp1-/-;hTDP1 cells + 20 nM CPT, ATP luminescence, 48 h | Potency, µM (titrated, usually from 46.2 µM), without a hit: at the top dose activity change, negative = growth inhibition, usual class: inhibitors | hit rate 12% among 420,000 | AID 686979, 2013; note: potency is the fitted concentration of half-maximal effect; nearly all actives have a fitted effect of over 55% in size
#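 Chicken DT40 Tdp1-/- cells stably complemented with human TDP1 were seeded at 400 cells/well in medium containing 20 nM camptothecin, exposed to pin-transferred compounds, and grown at 37 °C for at least 48 hr. Viability was read as ATP luminescence.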
# IL-1B inflam inh: qHTS for Inhibitors of Inflammasome Signaling: IL-1-beta AlphaLISA Primary Screen; hit rate 4.7% among 360,000; activity change, % at 57.5 µM; THP-1 LPS/ATP IL-1B secretion, AlphaLISA, 16 h; stronger effect = lower value; AID 743279, 2014; in the data active = activity change below about -50%; inconclusive = mostly about -30% to -49%
#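 THP-1 cells pretreated 1 hr with compounds (up to 57.5 uM final), then stimulated with LPS (250 ng/mL final) plus ATP (1.25 mM final); secreted IL-1B measured by AlphaLISA after 16 hr, decreased signal indicating inhibition.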
# An asterisk follows results filed as active; u = inconclusive; x = no result given; [ ] = dose if it differs, or a comment. Unless noted, calls come from the whole dose curve; as a rule, active = well fitted curve in the direction sought with a large enough effect; inconclusive = small, poorly fitted or top-dose-only effect, or another doubt; inactive = no such curve, though single readings can be large; an effect the other way counts as inactive or inconclusive. Unless noted, % is set by controls: 0 for no effect and ±100 for the full control effect.
SMILES,TDP1 cell noCPT,HT1080-NT tox,12-LOX inh,HT1080 IDH1KD tx,DT40 TDP1 CPT,IL-1B inflam inh
Clc1ccccc1C1Nc2cccc3cccc(c23)N1,u,-3%,4%,-2%,u,2
CCN(CC(=O)Nc1ccccc1C(F)(F)F)C(=O)c1ccc(-n2nc(C)c(CCC(=O)OC)c2C)cc1,21µM*,0%,0%,1%,u,21
Cc1cc(/C=C(/C#N)C(=O)OC(C)C)cc(C)c1OC(F)F,x,x,40%,x,x,x
CCN(CC)C(=O)c1sc(NC(=O)c2cccnc2)c(C(=O)OC)c1C,-26%,5%,7%,7%,0%,22
CCCc1nc(SCC(=O)Nc2cc(C)on2)c2c(=O)n(C)c(=O)n(C)c2n1,u,9%,30%,2%,u,22
CN=c1scc(-c2ccccc2F)n1/N=C/c1ccc[nH]1,u,u,-22%,u,-11%,u
Cn1c(=O)c2cc(NC(=O)CCc3cccnc3)ccc2n1Cc1cccc(C(F)(F)F)c1,18µM*,0%,6%,2%,u,19
CCCOc1nc2c(c(=O)n(C)c(=O)n2C)n1Cc1cccc2ccccc12,6.5µM*,10%,1%,7%,12µM*,-16
O=C(COc1ccc(Cl)cc1Cl)NC1CC1,u,7%,0%,-1%,u,-1
CCCCNC(=O)c1oc2ccc(S(=O)(=O)N3CCCC3)cc2c1C,u,-13%,-6%,-5%,u,-19
O=C(NCc1ccccn1)c1ccc(-c2ccccc2)cc1,-1%,8%,30%,-10%,13%,u
O=C(/C=C/c1ccc(S(=O)(=O)NCc2ccco2)cc1)NCc1ccccc1Cl,18µM*,u,-4%,u,u,u
Cc1nc2nc(NCc3ccccc3)[nH]n2c(=O)c1CCC(=O)Nc1ccc2ccccc2c1,x,x,-4%,x,x,x
CCc1cc(N2CCCC(OCc3ccccn3)C2)n2nc(C)c(C)c2n1 (stereo not drawn),x,x,69%,x,x,x
Cc1cccc(C)c1C(O)c1ncc(-c2ccc(Cl)cc2)[nH]1 (stereo not drawn),u,-8%,-30%,-17%,-27%,u
O=C(CN1CCN(c2ccccn2)CC1)Nc1cccc(S(=O)(=O)N2CCCC2)c1,16µM*,-3%,-6%,-7%,u,2
NNc1nnc2c3cc(F)ccc3n(Cc3ccccc3)c2n1,18µM*,u,0%,u,u,-10
CCOc1ccc(C(=O)Nc2ncc(C)s2)cc1OCC,x,x,7%,x,x,x
CN(CC(=O)Nc1ccccc1Cl)CC(=O)Nc1cccc2ccccc12,u,2%,451%,6%,u,-5
CCc1ccc2nc(C)cc(C(=O)OCC(=O)c3cccc([N+](=O)[O-])c3)c2c1,x,x,0%,x,x,x
COCCOC1CCN(C(=O)c2cc(COc3ccc(-n4cncn4)cc3)on2)CC1,-25%,-5%,2%,1%,-15%,7
COc1ccc(Cl)cc1NC(=O)N1CCC2(CC1)N=C(c1ccc(C(C)(C)C)cc1)C(=O)N2,x,x,10%,x,x,x
CCn1cc(C(=O)N2CCc3ccccc32)c(=O)c2cc(S(=O)(=O)N3CCCCCC3)ccc21,-11%,-8%,-2%,0%,-20%,-13
COc1cc(C(=O)ON=C2C(C)=CC(=O)C=C2C)cc(OC)c1OC,1%,-2%,5%,4%,-13%,-4
Fc1ccc(/C=N/n2c(C3CCCCC3)n[nH]c2=S)cc1,0%,11%,u,10%,0%,-2
SMILES,TDP1 cell noCPT,HT1080-NT tox,12-LOX inh,HT1080 IDH1KD tx,DT40 TDP1 CPT,IL-1B inflam inh
NC(Cc1ccc(C(F)(F)F)cc1)c1csc(Nc2ncccn2)n1 (stereo not drawn),9.2µM*,u,6%,u,9.2µM*,-53*
Cn1c(=O)oc2cc(S(=O)(=O)N3CCC(C(=O)N4CCN(c5ccc(Cl)cc5)CC4)CC3)ccc21,2.3µM*,x,-16%,x,2.1µM*,x
CCC(=O)N1CCc2cc(CNS(=O)(=O)c3c(C)cc(C)cc3C)ccc21,21µM*,x,u,x,u,x
NC(=S)Nc1ncc(C(F)(F)F)cc1Cl,-10%,0%,40µM*,3%,22%,57
O=C(/C=C1\NC2(CCCC2)Cc2ccccc21)C(=O)N/N=C/c1ccc(O)c(O)c1,4.6µM*,u,35µM*,u,5.8µM*,u
O=C(NCCc1ccccn1)C1c2ccccc2C(=O)N(C2CCCCC2)C12CCCCC2 (stereo not drawn),x,x,45%,x,x,x
O=C(Nc1ccc(F)c(F)c1)c1oc2ccccc2c1NC(=O)C1CCCO1 (stereo not drawn),5.2µM*,-23%,-13%,-5%,u,27
Cc1cc(C)c(C(=O)COC(=O)/C=C/c2cccs2)cc1C,x,x,-3%,x,x,x
COc1ccc(C2CC(c3cccc([N+](=O)[O-])c3)=NN2/C(C)=C/C(C)=O)cc1 (stereo not drawn),u,-5%,u,-4%,16µM*,1
CC(=O)c1ccc(-n2cc(-c3ccc(C(C)(C)C)cc3)[n+]3c2SCCC3)cc1,0.16µM*,u,1%,u,0.21µM*,-25
Cc1cc(C(=O)COC(=O)c2ccccc2O)c(C)n1Cc1cccs1,15µM*,-3%,0%,u,u,u
Cc1ccc2c(C)nc(Nc3nc(CSc4nc5ccccc5[nH]4)cc(=O)[nH]3)nc2c1,12µM*,18µM*,4%,11µM*,12µM*,-86*
CC[C@H](C)[C@H]1CNC(=S)N1CC1CCN(CC2CCC(C)CC2)CC1 (stereo partly drawn),-17%,0%,-9%,-3%,-29%,-3
COc1ccc2[nH]cc(CCNc3ccnc(-c4ccc(N(C)C)cc4)n3)c2c1,0.92µM*,x,u,x,1µM*,x
Cc1ccccc1N1CCN(c2ccc(NC(=O)C3CCCCC3C(=O)O)cc2)CC1 (stereo not drawn),9.2µM*,-5%,-14%,-1%,u,-3
